Screens deposited in PubChem by The Scripps Research Institute Molecular Screening Center.
MITF primary: blocks human microphthalmia-associated transcription factor. O75030. AlphaScreen MITF homodimerization, bead proximity signal. inhibition, % at 2.6 µM. 650,000 compounds, 0.91% hits. AID 1259374; in the data active = inhibition above about 50%;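 note: 0% = vehicle wells with protein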
TEAD-YAP block: TEAD-YAP interaction inhibition | HEK-TIYL cells, TEAD-Gal4/YAP UAS-luciferase luminescence | inhibition, % at 9.12 µM | 640,000 compounds, 1.4% hits; in the data active = inhibition above about 32%;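 note: 0% = median of test compound wells and 100% = reference inhibitor wells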
FBW7 activator: human FBW7 E3 ligase activation, primary screen | 650,000 compounds, 0.13% hits | Q969H0 | AID 1259310 | normalized activity (activation), % at 26.1 µM | AlphaScreen FBW7–phospho-cyclin E peptide binding, activator screen; in the data active = normalized activity above about 1.9%;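 note: purified mutant Fbw7 with reduced substrate affinity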
GPR151 ag: activators of human GPR151; Q8TDV0; PathHunter beta-arrestin GPR151 cells, luminescence; activation, % at 11.2 µM; 650,000 compounds, 1% hits; in the data active = activation above about 4.9%;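 note: 0% = median of compound wells and 100% = cells with positive control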
Target sequence (Q8TDV0 whole entry, looked up): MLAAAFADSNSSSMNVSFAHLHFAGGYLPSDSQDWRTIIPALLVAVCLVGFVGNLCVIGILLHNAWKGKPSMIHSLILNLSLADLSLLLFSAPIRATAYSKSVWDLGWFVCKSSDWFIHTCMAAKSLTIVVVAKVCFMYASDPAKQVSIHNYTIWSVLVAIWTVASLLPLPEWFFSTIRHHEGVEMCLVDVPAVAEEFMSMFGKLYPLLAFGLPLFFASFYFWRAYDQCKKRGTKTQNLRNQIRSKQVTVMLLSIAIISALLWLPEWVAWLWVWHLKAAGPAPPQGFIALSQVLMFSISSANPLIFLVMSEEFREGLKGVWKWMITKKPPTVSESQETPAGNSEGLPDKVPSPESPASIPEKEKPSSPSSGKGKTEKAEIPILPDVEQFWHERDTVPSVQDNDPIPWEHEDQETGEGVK
MITF confirm: confirmation of human MITF inhibitors; shares compounds with MITF primary; AlphaScreen MITF homodimerization, biotin/His-MITF beads; inhibition, % at 2.6 µM; 4,700 compounds, 16% hits; AID 1259372;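 active = inhibition above a cutoff derived from the DMSO control wells, cut at about 28% in these data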;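 note: 0% = MITF dimer wells with DMSO only; inhibitors lower the bead chemiluminescence by keeping MITF from dimerizing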
AS interf DR: optically interferes with AlphaScreen signal in dose response. shares compounds with MITF primary. AlphaScreen optical interference counterscreen, cell-free. IC50, µM. 480 compounds, 6% hits; call rule not given here
AS interf ctr: counter-screen: compounds optically interfering with AlphaScreen. shares compounds with MITF primary. LysRS AlphaScreen counterscreen, signal interference, triplicate. inhibition, % at 2.6 µM. 4,700 compounds, 7.6% hits;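 active = inhibition above a cutoff derived from the DMSO control wells, cut at about 30% in these data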
Active calls of the source: *; x = no result shown. This is a sample that favours compounds with a hit; in the whole collection about 3.5% have one here.

SMILES	MITF primary	TEAD-YAP block	FBW7 activator	GPR151 ag	MITF confirm	AS interf ctr	others
CCC(C)N1CCN(CC2CC3C=CC2C3)CC1 (stereo not given)	72.8*	-7.6	0.1	0.3	-3.2	0.9
COc1ccc(Br)cc1C(=O)N/N=C/c1ccccc1F	66.8*	-1.6	0.2	-0.7	7.0	7.0
COc1ccc(CNC(=O)Cn2ncc3c2-c2ccccc2OC3)cc1	11.9	0.4	0.0	0.1	x	x
O=[N+]([O-])c1ccc(S(=O)(=O)N2CCN(Cc3cccc(Cl)c3)CC2)cc1	64.3*	7.9	-0.2	-0.1	8.7	10.6
O=C(O)CNC(=O)/C=C/c1cccs1	0.3	-1.5	0.0	1.0	x	x
Cc1cccc(NCc2ccc(O)c3ncccc23)n1	74.0*	5.8	-0.7	-0.2	53.2*	91.2*
O=P(OCCN1CCOCC1)(c1ccccc1)c1ccccc1	56.6*	-0.6	0.0	2.1	5.5	10.7
COc1ccc(OCCN2CCN(S(=O)(=O)c3ccc4c(c3)OCCO4)CC2)cc1	85.4*	-5.5	-0.4	-0.8	6.5	16.5
Fc1ccc(OCCN2CCNCC2)cc1	60.4*	10.1	-0.2	1.7	-11.4	-3.5
CC(=O)Nc1ccc(S(=O)(=O)N2CCc3ccccc3C2)cc1	-0.8	3.2	0.0	2.8	x	x
COc1ccc(Br)cc1CN1CCN(S(=O)(=O)Cc2ccccc2)CC1	62.0*	16.5	0.3	-0.7	5.7	25.7
CCOc1ccc(C(C)NC(=O)c2ccc(F)cc2)cc1 (stereo not given)	5.2	0.4	0.0	-0.9	x	x
CN1CCC(N(C)Cc2cccc(F)c2)CC1	58.7*	-3.9	0.3	-0.2	-1.1	3.0
CCN1CCN(CCOCCOc2ccc(F)cc2)CC1	70.3*	7.9	0.5	0.1	32.1*	9.8	AS interf DR=>6.48
CCC(C)(C)c1ccc(OCCN2CCNCC2)cc1	72.2*	6.5	-0.2	0.0	-16.8	-7.3
COc1cccc(CN2CCN(C(=O)c3ccco3)CC2)c1OC	57.2*	-4.6	0.3	-0.1	7.9	17.7
O=C(OCc1ccccc1)N1CCN2C(=O)[C@H]3CCCN3C(=O)[C@H]2C1	-0.6	-5.5	-0.4	1.7	x	x
Cc1ccc(C)c(Nc2ncnc3c2cnn3-c2ccc(Cl)cc2)c1	8.8	-12.0	0.1	-0.5	x	x
COc1ccc(Cl)cc1/C=N/NC(=O)c1ccc(C)nc1	-3.2	-1.9	-0.1	1.2	x	x
O=C(CN1CCCCC1)Nc1c2c(nc3ccccc13)CCCC2	65.7*	4.3	-0.2	0.6	7.7	11.1
CCNc1nc(Nc2ccc(NC(C)=O)cc2)c2ncn(-c3ccccc3)c2n1	19.5	-8.2	0.2	0.9	x	x
COc1cc(Nc2nc(Nc3cc(OC)c(OC)c(OC)c3)c3ncn(Cc4ccc(C(F)(F)F)cc4)c3n2)cc(OC)c1OC	-6.2	10.0	-0.1	-0.8	x	x
Cc1ccccc1NC(=O)N1CCN(CC(=O)c2ccco2)CC1	54.2*	-11.3	0.2	-0.7	9.6	22.3
COc1ccc(CCNC(=O)C2CCN(Cc3nc4ccccc4[nH]3)CC2)cc1	79.5*	0.5	-0.5	0.0	6.5	14.1
Cc1cc(C)nc(N(C#N)C(C)C(=O)N(C)C)n1 (stereo not given)	7.4	11.1	0.0	0.3	x	x
SMILES	MITF primary	TEAD-YAP block	FBW7 activator	GPR151 ag	MITF confirm	AS interf ctr	others
O=C(NCCN1CCOCC1)c1cccc(CN(C(=O)c2nc3ccc(-c4cn[nH]c4)cc3s2)C2CC2)c1	65.8*	15.3	1.7	1.0	72.7*	5.9	AS interf DR=>6.48
COc1ccc(-c2noc(C3CCCN(S(=O)(=O)c4ccc(Cl)cc4)C3)n2)cc1 (stereo not given)	2.2	-1.5	-0.1	-1.6	x	x
CCOC(=O)c1c(C)c(C(=O)NCCc2ccccc2OC)c(C)n1C	55.2*	-1.2	-0.2	-0.9	6.9	11.8
O=C1CSc2ccc(C(=O)OCC(=O)Nc3ccc(F)c(F)c3F)cc2N1	6.8	-4.9	0.0	-1.6	x	x
CCS(=O)(=O)N1CCN(Cc2cc(Br)ccc2OC)CC1	51.8*	23.3	0.1	0.4	10.5	14.2
O=C(CSc1nnnn1C1CCCC1)c1ccccc1F	116.2*	-61.6	0.0	-1.5	-7.9	23.8
CCOC(=O)C1CCN(Cc2ccc(O)c3ncccc23)CC1	71.8*	55.3*	-1.9	0.0	113.5*	100.3*
CCS(=O)(=O)C1=NN2C(=N)/C(=C\c3ccc(C)o3)C(=O)N=C2S1	0.5	-4.8	-0.1	1.8	x	x
CCCN1Cc2cccc(C(=O)O)c2C1=O	16.6	2.4	0.7	1.0	x	x
C=CCc1ccc(OCCCCCN2CCOCC2)c(OC)c1	59.1*	-7.1	-0.3	3.0	-0.1	-1.4
CCOC(=O)C1=C(C)N=c2s/c(=C\c3ccc(Br)cc3)c(=O)n2C1c1cccc(OC)c1 (stereo not given)	-2.2	0.7	-0.2	0.7	x	x
COc1cc(CN2CCN(C(=O)c3cc(OC)c(OC)c(OC)c3)CC2)c([N+](=O)[O-])cc1OC	36.0	-3.8	-0.4	-1.5	x	x
COc1ccc(CCN2CCc3nc4ccncc4cc3C2)cc1	51.1*	1.9	0.8	1.0	23.5	34.0*
CCOc1ccc(-n2c(CNC(=O)c3ccccc3OC)nnc2SCC(=O)N2CCc3ccccc32)cc1	-13.3	-3.5	0.2	-0.9	x	x
CSc1ccc(CN2CCN(CCCc3ccccc3)CC2)cc1	63.5*	1.5	-0.1	4.1	0.1	2.6
CCOc1ccc(NC(=O)CSc2nc3c(c(=O)n2CC)SC(C)C3)cc1 (stereo not given)	2.8	2.3	0.0	-0.7	x	x
CN(C(=O)Cc1ccc(NC2=NC3CS(=O)(=O)CC3S2)cc1)C1CCCCC1 (stereo not given)	57.8*	-7.7	-0.9	4.0	56.2*	42.2*
CC(C)c1ccc2[nH]c3nc(SCCN4CCOCC4)nnc3c2c1	44.4	0.8	-0.1	-0.5	x	x
c1ccc2c(OCCN3CCCCC3)cccc2c1	-1.3	-1.0	-0.1	0.1	x	x
CCOC(=O)c1c(C)[nH]c(C(=O)CSc2nnc(NCc3ccccc3)s2)c1C	10.9	3.7	0.1	1.9	x	x
COC1(OC)N=C(N)C2(C#N)C(c3cccc(OCc4ccccc4)c3)C12C#N (stereo not given)	35.4	-3.5	-0.2	-1.2	x	x
CCN1CCN(CCOc2ccccc2[N+](=O)[O-])CC1	74.8*	10.2	-0.1	-0.9	15.0	15.7
COc1cc(C(C)=O)ccc1OCCOCCN1CCN(Cc2ccccc2)CC1	86.6*	5.8	0.5	2.6	5.0	11.8
CC(NC(=O)Cn1nc(-c2ccccc2)ccc1=O)c1ccccc1 (stereo not given)	-12.0	4.4	0.0	-0.6	x	x
COCCCNC(=O)/C(C#N)=C/c1ccc(OCC(=O)O)c(OC)c1	61.7*	9.7	-0.3	-0.3	34.7*	-8.1	AS interf DR=>6.48
COc1ccc(C(=O)Nc2cc(Cl)ccc2C(=O)O)cc1	15.5	5.9	0.1	-1.4	x	x
